# In PubChem BioAssay AID1159580 (chemical genetic matrix, 2015):
# In all, about 5,500 compounds went through this assay and about 2,000 (36%) were called active. Not shown: some 18% with an inconclusive outcome. Some of the results follow. A number with no mark means an inactive call. Rule as the data show it: active = normalized growth mostly below about 0.91 (no sharp cut-off); inconclusive = no clear call, values can overlap the other calls; inactive = mostly above about 0.92.
# Experiment: chemical genetic growth profiling, strain panel (AID 1159580);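 also: tested at 20 µM; growth read once vehicle control cultures reached saturation at 30 °C; 1 = growth at the plate median or of vehicle wells; lower values mean less growth of the strain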
# Conditions: growth OD
# [1] = S. cerevisiae deletion strains, locus YGR229C, strain SMI1, active compounds read low
# [2] = S. cerevisiae deletion strains, locus YMR307W, strain GAS1, active compounds read low
structure (smiles),measurement,setting,value
COc1cc2c(c(OC)c1OC)-c1ccc(OC)c(=O)cc1C(NC(C)=O)CC2 (stereo unspecified),normalized growth,"S. cerevisiae deletion strains, locus YAL040C, strain CLN3, active compounds read low",0.95
same,normalized growth,"S. cerevisiae deletion strains, locus YDR150W, strain NUM1, active compounds read low",1.03
same,normalized growth,"S. cerevisiae deletion strains, locus YDR363W, strain ESC2, active compounds read low",1
same,normalized growth,"S. cerevisiae deletion strains, locus YER002W, strain NOP16, active compounds read low",1.01
same,normalized growth,[1],1
same,normalized growth,[2],0.984
same,normalized growth,"S. cerevisiae deletion strains, locus YNL153C, strain GIM3, active compounds read low",1.06
same,normalized growth,"S. cerevisiae deletion strains, locus YNL175C, strain NOP13, active compounds read low",1.01
same,normalized growth,"S. cerevisiae deletion strains, locus YNL197C, strain WHI3, active compounds read low",1.01
same,normalized growth,"S. cerevisiae deletion strains, locus YNL224C, strain SQS1, active compounds read low",1
same,normalized growth,"S. cerevisiae deletion strains, locus YOR083W, strain WHI5 (second series), active compounds read low",1.02
COc1cc2c(c(OC)c1OC)-c1ccc(O)c(=O)cc1[C@@H](NC(C)=O)CC2,normalized growth,"S. cerevisiae deletion strains, locus YBR021W, strain FUR4, active compounds read low",0.865
same,normalized growth,"S. cerevisiae deletion strains, locus YBR229C, strain ROT2, active compounds read low",0.962
same,normalized growth,"S. cerevisiae deletion strains, locus YCL029C, strain bik1, active compounds read low",0.982
same,normalized growth,"S. cerevisiae deletion strains, locus YDL035C, strain GPR1, active compounds read low",0.543 (active)
same,normalized growth,"S. cerevisiae deletion strains, locus YDL074C, strain BRE1, active compounds read low",0.515 (active)
same,normalized growth,"S. cerevisiae deletion strains, locus YDL101C, strain DUN1, active compounds read low",0.715 (active)
same,normalized growth,"S. cerevisiae deletion strains, locus YDL134C, strain PPH21, active compounds read low",0.87 (active)
same,normalized growth,"S. cerevisiae deletion strains, locus YDL185W, strain tfp1, active compounds read low",0.323 (active)
same,normalized growth,"S. cerevisiae deletion strains, locus YDL192W, strain arf1, active compounds read low",0.978
same,normalized growth,"S. cerevisiae deletion strains, locus YDR101C, strain arx1, active compounds read low",0.904 (active)
same,normalized growth,"S. cerevisiae deletion strains, locus YDR162C, strain NBP2, active compounds read low",0.382 (active)
same,normalized growth,"S. cerevisiae deletion strains, locus YDR318W, strain mcm21, active compounds read low",0.94
same,normalized growth,"S. cerevisiae deletion strains, locus YDR388W, active compounds read low",1
same,normalized growth,"S. cerevisiae deletion strains, locus YDR502C, strain sam2, active compounds read low",0.93
same,normalized growth,"S. cerevisiae deletion strains, locus YEL061C, strain CIN8, active compounds read low",0.819 (active)
same,normalized growth,"S. cerevisiae deletion strains, locus YER110C, active compounds read low",1.03
same,normalized growth,"S. cerevisiae deletion strains, locus YER155C, strain BEM2, active compounds read low",0.98
same,normalized growth,"S. cerevisiae deletion strains, locus YER167W, strain BCK2, active compounds read low",0.798 (active)
same,normalized growth,"S. cerevisiae deletion strains, locus YGL078C, strain dbp3, active compounds read low",0.957
same,normalized growth,"S. cerevisiae deletion strains, locus YGL086W, strain mad1, active compounds read low",0.882 (active)
same,normalized growth,"S. cerevisiae deletion strains, locus YGL248W, strain PDE1, active compounds read low",0.744 (active)
same,normalized growth,"S. cerevisiae deletion strains, locus YGR078C, strain PAC10, active compounds read low",0.729 (active)
same,normalized growth,"S. cerevisiae deletion strains, locus YGR135W, strain pre9, active compounds read low",0.945
same,normalized growth,[1],0.247 (active)
same,normalized growth,"S. cerevisiae deletion strains, locus YGR252W, strain gcn5, active compounds read low",0.879
same,normalized growth,"S. cerevisiae deletion strains, locus YHR030C, strain SLT2, active compounds read low",0.879 (active)
same,normalized growth,"S. cerevisiae deletion strains, locus YHR079C, strain IRE1 (second series), active compounds read low",0.851 (active)
same,normalized growth,"S. cerevisiae deletion strains, locus YHR094C, strain hxt1, active compounds read low",0.988
same,normalized growth,"S. cerevisiae deletion strains, locus YHR129C, strain ARP1, active compounds read low",0.764 (active)
same,normalized growth,"S. cerevisiae deletion strains, locus YHR200W, strain rpn10, active compounds read low",0.977
same,normalized growth,"S. cerevisiae deletion strains, locus YIL066C, strain RNR3, active compounds read low",0.543 (active)
same,normalized growth,"S. cerevisiae deletion strains, locus YIL073C, strain SPO22, active compounds read low",0.355 (active)
same,normalized growth,"S. cerevisiae deletion strains, locus YIL125W, strain kgd1, active compounds read low",0.881 (active)
same,normalized growth,"S. cerevisiae deletion strains, locus YIR030C, strain dcg1, active compounds read low",0.988
same,normalized growth,"S. cerevisiae deletion strains, locus YJL095W, strain BCK1, active compounds read low",0.722 (active)
same,normalized growth,"S. cerevisiae deletion strains, locus YJL134W, strain LCB3, active compounds read low",0.913 (active)
same,normalized growth,"S. cerevisiae deletion strains, locus YJL168C, strain set2, active compounds read low",1
same,normalized growth,"S. cerevisiae deletion strains, locus YJL187C, strain SWE1 (second series), active compounds read low",0.59 (active)
same,normalized growth,"S. cerevisiae deletion strains, locus YJR043C, strain POL32, active compounds read low",0.55 (active)
same,normalized growth,"S. cerevisiae deletion strains, locus YKL009W, strain mrt4, active compounds read low",0.984
same,normalized growth,"S. cerevisiae deletion strains, locus YKL068W, active compounds read low",0.968
same,normalized growth,"S. cerevisiae deletion strains, locus YKL085W, strain MDH1 (second series), active compounds read low",0.91 (active)
same,normalized growth,"S. cerevisiae deletion strains, locus YKL085W, strain MDH1, active compounds read low",0.91 (active)
same,normalized growth,"S. cerevisiae deletion strains, locus YKL190W, strain CNB1, active compounds read low",0.593 (active)
same,normalized growth,"S. cerevisiae deletion strains, locus YKR001C, strain vps1, active compounds read low",0.889 (active)
same,normalized growth,"S. cerevisiae deletion strains, locus YLR039C, strain RIC1, active compounds read low",0.454 (active)
same,normalized growth,"S. cerevisiae deletion strains, locus YLR058C, strain SHM2, active compounds read low",0.691 (active)
same,normalized growth,"S. cerevisiae deletion strains, locus YLR102C, strain apc9, active compounds read low",1.02
same,normalized growth,"S. cerevisiae deletion strains, locus YLR262C, strain YPT6, active compounds read low",0.72
same,normalized growth,"S. cerevisiae deletion strains, locus YLR268W, strain sec22, active compounds read low",0.852 (active)
same,normalized growth,"S. cerevisiae deletion strains, locus YLR330W, strain CHS5, active compounds read low",0.886 (active)
same,normalized growth,"S. cerevisiae deletion strains, locus YLR342W, strain FKS1 (second series), active compounds read low",0.801
same,normalized growth,"S. cerevisiae deletion strains, locus YLR371W, strain rom2, active compounds read low",0.933
same,normalized growth,"S. cerevisiae deletion strains, locus YLR418C, strain cdc73, active compounds read low",0.841
same,normalized growth,"S. cerevisiae deletion strains, locus YML016C, strain PPZ1, active compounds read low",0.829 (active)
same,normalized growth,"S. cerevisiae deletion strains, locus YML032C, strain rad52, active compounds read low",1
same,normalized growth,"S. cerevisiae deletion strains, locus YML124C, strain tub3, active compounds read low",1
same,normalized growth,"S. cerevisiae deletion strains, locus YMR078C, strain ctf18, active compounds read low",1.01
same,normalized growth,"S. cerevisiae deletion strains, locus YMR223W, strain ubp8, active compounds read low",0.938
same,normalized growth,[2],0.577 (active)
same,normalized growth,"S. cerevisiae deletion strains, locus YNL067W, strain RPL9B, active compounds read low",0.732 (active)
same,normalized growth,"S. cerevisiae deletion strains, locus YNL233W, strain BNI4, active compounds read low",0.81 (active)
same,normalized growth,"S. cerevisiae deletion strains, locus YNL250W, strain rad50, active compounds read low",0.968
same,normalized growth,"S. cerevisiae deletion strains, locus YNL271C, strain bni1, active compounds read low",0.843 (active)
same,normalized growth,"S. cerevisiae deletion strains, locus YNL298W, strain CLA4, active compounds read low",0.891 (active)
same,normalized growth,"S. cerevisiae deletion strains, locus YNL307C, strain MCK1, active compounds read low",1.01
same,normalized growth,"S. cerevisiae deletion strains, locus YNL322C, strain KRE1, active compounds read low",0.639 (active)
same,normalized growth,"S. cerevisiae deletion strains, locus YNR052C, strain pop2, active compounds read low",0.961
same,normalized growth,"S. cerevisiae deletion strains, locus YOL006C, strain TOP1, active compounds read low",0.198 (active)
same,normalized growth,"S. cerevisiae deletion strains, locus YOL012C, strain htz1",0.984
same,normalized growth,"S. cerevisiae deletion strains, locus YOL147C, strain pex11, active compounds read low",1.01
same,normalized growth,"S. cerevisiae deletion strains, locus YOR061W, strain CKA2, active compounds read low",0.753 (active)
same,normalized growth,"S. cerevisiae deletion strains, locus YOR069W, strain VPS5, active compounds read low",0.896 (active)
same,normalized growth,"S. cerevisiae deletion strains, locus YOR136W, strain idh2, active compounds read low",0.988
same,normalized growth,"S. cerevisiae deletion strains, locus YOR144C, strain elg1, active compounds read low",0.97
same,normalized growth,"S. cerevisiae deletion strains, locus YOR184W, strain ser1, active compounds read low",1
same,normalized growth,"S. cerevisiae deletion strains, locus YOR316C, strain cot1, active compounds read low",1.02
same,normalized growth,"S. cerevisiae deletion strains, locus YPL055C, strain LGE1, active compounds read low",0.436 (active)
same,normalized growth,"S. cerevisiae deletion strains, locus YPL241C, strain CIN2, active compounds read low",0.9 (active)
same,normalized growth,"S. cerevisiae deletion strains, locus YPR119W, strain clb2, active compounds read low",1.03
same,normalized growth,"S. cerevisiae deletion strains, locus YPR141C, strain kar3, active compounds read low",0.997
same,normalized growth,"S. cerevisiae deletion strains, locus YPR163C, strain tif3, active compounds read low",1.01
same,normalized growth,"S. cerevisiae deletion strains, locus YPR167C, strain met16, active compounds read low",0.929
same,normalized growth,"S. cerevisiae deletion strains, strain wtn01, active compounds read low",0.881 (active)
same,normalized growth,"S. cerevisiae strains, strain wild type, active compounds read low",0.285 (active)
